# Measured values as given in article PMC7862700, “An all-to-all approach to the identification of sequence-specific readers for epigenetic DNA modifications on cytosine”.
# Columns and labels:
# Test in all cases: DAPPL (digital affinity profiling via proximity ligation, sequencing); 10 mM Tris-HCl pH 7.5, 50 mM NaCl, 1 mM DTT, 4% glycerol, room temperature, 30 min; GST-TFs on glutathione beads, 16-mer random dsDNA library, 0.1% formaldehyde crosslink after washing; high values mean tight binding
# [1] = target: T1, FLI1 (Homo sapiens, UniProt Q01543 1-452); conditions: protein: recombinant; tags: N-terminal GST; dsDNA, one strand shown
# T1 sequence: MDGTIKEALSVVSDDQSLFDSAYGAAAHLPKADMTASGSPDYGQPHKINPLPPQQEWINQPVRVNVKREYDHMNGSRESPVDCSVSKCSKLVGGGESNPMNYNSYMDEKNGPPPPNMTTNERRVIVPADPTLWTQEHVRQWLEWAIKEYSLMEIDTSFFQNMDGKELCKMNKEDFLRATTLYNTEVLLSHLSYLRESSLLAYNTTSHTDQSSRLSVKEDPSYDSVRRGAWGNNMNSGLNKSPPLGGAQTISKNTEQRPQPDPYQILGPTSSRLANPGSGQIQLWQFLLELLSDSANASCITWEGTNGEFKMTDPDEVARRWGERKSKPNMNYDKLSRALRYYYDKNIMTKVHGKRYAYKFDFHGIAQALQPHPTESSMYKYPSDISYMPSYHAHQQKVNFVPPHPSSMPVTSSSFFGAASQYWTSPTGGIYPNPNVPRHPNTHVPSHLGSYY
# In short: (§1)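 Binding signal is each hexamer's read frequency for a factor divided by its frequency in the tag-only sample. The factors were GST-fused human transcription factors from yeast, captured on glutathione beads, DNA-barcoded and pooled with that sample. Pools were incubated with 200 nmole of a random double-stranded 16-mer DNA library in Tris/NaCl/DTT/glycerol buffer at room temperature for 30 min, then washed, crosslinked with 0.1% formaldehyde, proximity-ligated with BsaI/T4 ligase (1 h, 37 °C), PCR-amplified and sequenced on an Illumina NextSeq500.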
# [2] = target: T2, ELK1 (Homo sapiens, UniProt P19419 1-428); conditions: protein: recombinant; tags: N-terminal GST; dsDNA, one strand shown
# T2 sequence: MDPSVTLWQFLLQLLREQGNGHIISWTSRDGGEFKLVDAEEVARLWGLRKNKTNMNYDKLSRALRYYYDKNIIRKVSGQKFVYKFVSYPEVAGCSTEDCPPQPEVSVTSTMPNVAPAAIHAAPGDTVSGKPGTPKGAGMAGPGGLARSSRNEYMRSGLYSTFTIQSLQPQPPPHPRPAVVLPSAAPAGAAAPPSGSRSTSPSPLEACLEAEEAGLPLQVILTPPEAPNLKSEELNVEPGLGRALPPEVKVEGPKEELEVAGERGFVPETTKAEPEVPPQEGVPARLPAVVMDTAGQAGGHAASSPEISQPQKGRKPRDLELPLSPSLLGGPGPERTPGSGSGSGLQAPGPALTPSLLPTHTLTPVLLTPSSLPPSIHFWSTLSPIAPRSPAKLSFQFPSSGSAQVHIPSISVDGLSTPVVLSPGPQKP
# In short: as §1
# [3] = target: T3, GABPA (Homo sapiens, UniProt Q06546 1-454); conditions: protein: recombinant; tags: N-terminal GST; dsDNA, one strand shown
# T3 sequence: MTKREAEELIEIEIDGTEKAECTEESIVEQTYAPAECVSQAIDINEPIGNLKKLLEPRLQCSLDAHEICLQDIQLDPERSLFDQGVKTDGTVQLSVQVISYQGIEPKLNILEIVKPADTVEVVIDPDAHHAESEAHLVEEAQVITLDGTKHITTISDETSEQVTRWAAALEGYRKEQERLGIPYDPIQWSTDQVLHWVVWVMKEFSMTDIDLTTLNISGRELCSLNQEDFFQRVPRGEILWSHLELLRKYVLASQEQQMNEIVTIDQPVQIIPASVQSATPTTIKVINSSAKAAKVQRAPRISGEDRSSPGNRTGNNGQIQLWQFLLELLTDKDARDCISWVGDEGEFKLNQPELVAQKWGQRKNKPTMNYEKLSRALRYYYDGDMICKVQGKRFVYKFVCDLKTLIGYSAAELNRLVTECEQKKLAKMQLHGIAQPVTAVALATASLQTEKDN
# In short: as §1
# [4] = target: T4, ERG (Homo sapiens, UniProt P11308 1-479); conditions: protein: recombinant; tags: N-terminal GST; dsDNA, one strand shown
# T4 sequence: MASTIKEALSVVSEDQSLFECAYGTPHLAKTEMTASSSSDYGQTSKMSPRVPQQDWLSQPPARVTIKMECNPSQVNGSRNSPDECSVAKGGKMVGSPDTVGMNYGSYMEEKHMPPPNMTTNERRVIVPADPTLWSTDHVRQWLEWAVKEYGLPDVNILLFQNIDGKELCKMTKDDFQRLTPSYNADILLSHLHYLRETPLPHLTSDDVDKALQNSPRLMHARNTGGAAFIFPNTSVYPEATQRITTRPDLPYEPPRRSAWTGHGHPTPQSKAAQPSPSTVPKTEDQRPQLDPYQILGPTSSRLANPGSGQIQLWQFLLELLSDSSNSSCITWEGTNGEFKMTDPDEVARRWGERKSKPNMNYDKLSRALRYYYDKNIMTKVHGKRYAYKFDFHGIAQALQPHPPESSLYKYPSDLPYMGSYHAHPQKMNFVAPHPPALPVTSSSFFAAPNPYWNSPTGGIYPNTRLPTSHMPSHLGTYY
# In short: as §1
# [5] = target: ELF1 (Homo sapiens, UniProt P32519 1-619); conditions: protein: recombinant; tags: N-terminal GST; dsDNA, one strand shown
# In short: as §1
# [6] = target: T5, EHF (Homo sapiens, UniProt Q9NZC4 1-300); conditions: protein: recombinant; tags: N-terminal GST; dsDNA, one strand shown
# T5 sequence: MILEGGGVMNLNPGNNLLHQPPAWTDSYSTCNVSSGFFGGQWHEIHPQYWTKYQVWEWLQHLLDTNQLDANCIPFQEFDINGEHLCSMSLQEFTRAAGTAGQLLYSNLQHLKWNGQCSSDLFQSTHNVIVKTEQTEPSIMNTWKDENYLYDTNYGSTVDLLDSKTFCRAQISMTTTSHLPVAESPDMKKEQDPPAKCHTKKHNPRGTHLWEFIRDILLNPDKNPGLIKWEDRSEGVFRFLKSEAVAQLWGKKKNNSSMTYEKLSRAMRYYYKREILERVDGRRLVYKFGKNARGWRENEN
# In short: as §1
# [7] = target: SPI1 (Homo sapiens, UniProt P17947 1-270); conditions: protein: recombinant; tags: N-terminal GST; dsDNA, one strand shown
# In short: as §1
# [8] = target: SPIB (Homo sapiens, UniProt Q01892 1-262); conditions: protein: recombinant; tags: N-terminal GST; dsDNA, one strand shown
# In short: as §1
# [9] = target: T6, ELK3 (Homo sapiens, UniProt P41970 1-407); conditions: protein: recombinant; tags: N-terminal GST; dsDNA, one strand shown
# T6 sequence: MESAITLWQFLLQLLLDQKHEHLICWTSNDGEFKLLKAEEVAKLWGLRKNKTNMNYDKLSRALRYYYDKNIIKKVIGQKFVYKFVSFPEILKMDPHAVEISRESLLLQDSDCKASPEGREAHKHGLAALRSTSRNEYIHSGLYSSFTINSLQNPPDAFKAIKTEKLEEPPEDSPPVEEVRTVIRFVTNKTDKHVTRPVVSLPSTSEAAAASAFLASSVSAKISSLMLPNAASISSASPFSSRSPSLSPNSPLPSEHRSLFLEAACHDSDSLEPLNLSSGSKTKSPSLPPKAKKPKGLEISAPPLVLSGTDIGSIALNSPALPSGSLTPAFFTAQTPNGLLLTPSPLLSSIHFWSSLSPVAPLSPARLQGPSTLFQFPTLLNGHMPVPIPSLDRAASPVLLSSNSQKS
# In short: as §1
# [10] = target: T7, FEV (Homo sapiens, UniProt Q99581 1-238); conditions: protein: recombinant; tags: N-terminal GST; dsDNA, one strand shown
# T7 sequence: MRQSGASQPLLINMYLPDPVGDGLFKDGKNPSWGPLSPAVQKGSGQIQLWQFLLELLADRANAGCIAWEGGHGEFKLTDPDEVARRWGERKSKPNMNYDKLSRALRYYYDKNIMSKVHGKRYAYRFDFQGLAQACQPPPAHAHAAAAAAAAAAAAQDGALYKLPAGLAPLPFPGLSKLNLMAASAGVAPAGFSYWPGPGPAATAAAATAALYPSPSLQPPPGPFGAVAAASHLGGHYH
# In short: as §1
# [11] = target: ETV5 (Homo sapiens, UniProt P41161 1-510); conditions: protein: recombinant; tags: N-terminal GST; dsDNA, one strand shown
# In short: as §1
# [12] = target: HSF1 (Homo sapiens, UniProt Q00613 1-529); conditions: protein: recombinant; tags: N-terminal GST; chain copies: 3; dsDNA, one strand shown
# In short: as §1
# [13] = target: T8, SPIC (Homo sapiens, UniProt Q8N5J4 1-248); conditions: protein: recombinant; tags: N-terminal GST; dsDNA, one strand shown
# T8 sequence: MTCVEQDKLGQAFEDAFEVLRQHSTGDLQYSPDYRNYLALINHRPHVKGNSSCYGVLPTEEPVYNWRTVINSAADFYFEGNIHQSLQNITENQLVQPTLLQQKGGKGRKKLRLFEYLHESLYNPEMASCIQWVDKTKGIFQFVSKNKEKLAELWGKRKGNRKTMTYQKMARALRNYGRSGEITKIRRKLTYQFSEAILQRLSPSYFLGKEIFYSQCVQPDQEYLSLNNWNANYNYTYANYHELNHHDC
# In short: as §1
# [14] = target: ELF4 (Homo sapiens, UniProt Q99607 1-663); conditions: protein: recombinant; tags: N-terminal GST; dsDNA, one strand shown
# In short: as §1
# [15] = target: T9, ELK4 (Homo sapiens, UniProt P28324-2 1-405); conditions: protein: recombinant; tags: N-terminal GST; dsDNA, one strand shown
# T9 sequence: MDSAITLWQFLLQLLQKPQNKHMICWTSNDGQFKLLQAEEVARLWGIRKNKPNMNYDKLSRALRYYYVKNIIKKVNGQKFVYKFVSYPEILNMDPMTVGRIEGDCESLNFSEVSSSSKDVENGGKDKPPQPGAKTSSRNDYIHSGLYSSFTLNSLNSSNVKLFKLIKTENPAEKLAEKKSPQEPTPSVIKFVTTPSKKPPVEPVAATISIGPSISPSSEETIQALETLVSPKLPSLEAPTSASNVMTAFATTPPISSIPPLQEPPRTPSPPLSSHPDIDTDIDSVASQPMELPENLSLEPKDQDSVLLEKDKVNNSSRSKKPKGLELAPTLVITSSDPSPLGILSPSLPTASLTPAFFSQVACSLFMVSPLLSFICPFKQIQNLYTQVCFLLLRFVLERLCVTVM
# In short: as §1
# [16] = target: T10, ETV2 (Homo sapiens, UniProt O00321 1-342); conditions: protein: recombinant; tags: N-terminal GST; dsDNA, one strand shown
# T10 sequence: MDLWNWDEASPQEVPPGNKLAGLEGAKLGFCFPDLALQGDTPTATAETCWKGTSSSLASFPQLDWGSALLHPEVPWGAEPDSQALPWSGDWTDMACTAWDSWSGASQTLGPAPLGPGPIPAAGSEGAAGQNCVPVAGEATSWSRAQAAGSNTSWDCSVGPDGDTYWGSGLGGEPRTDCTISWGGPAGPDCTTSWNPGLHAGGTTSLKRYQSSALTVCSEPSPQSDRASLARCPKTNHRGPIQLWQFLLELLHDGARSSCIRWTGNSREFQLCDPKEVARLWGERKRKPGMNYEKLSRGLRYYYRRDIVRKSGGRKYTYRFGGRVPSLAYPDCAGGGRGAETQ
# In short: as §1
# [17] = target: T11, ELF3 (Homo sapiens, UniProt P78545 1-371); conditions: protein: recombinant; tags: N-terminal GST; dsDNA, one strand shown
# T11 sequence: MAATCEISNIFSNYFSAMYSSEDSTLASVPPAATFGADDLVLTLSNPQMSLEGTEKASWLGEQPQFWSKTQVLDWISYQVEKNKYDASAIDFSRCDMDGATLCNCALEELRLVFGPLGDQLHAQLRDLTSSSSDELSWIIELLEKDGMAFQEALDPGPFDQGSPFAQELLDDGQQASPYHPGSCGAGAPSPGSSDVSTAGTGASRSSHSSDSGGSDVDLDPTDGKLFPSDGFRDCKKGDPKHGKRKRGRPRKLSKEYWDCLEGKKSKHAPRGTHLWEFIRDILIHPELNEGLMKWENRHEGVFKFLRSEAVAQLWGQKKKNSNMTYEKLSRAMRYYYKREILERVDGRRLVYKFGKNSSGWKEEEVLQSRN
# In short: as §1
# [18] = target: CRX (Homo sapiens, UniProt O43186 1-299); conditions: protein: recombinant; tags: N-terminal GST; dsDNA, one strand shown
# In short: as §1
# [19] = target: ETV1 (Homo sapiens, UniProt P50549 1-477); conditions: protein: recombinant; tags: N-terminal GST; dsDNA, one strand shown
# In short: as §1
# Sequence of ETV1 (P50549 whole entry): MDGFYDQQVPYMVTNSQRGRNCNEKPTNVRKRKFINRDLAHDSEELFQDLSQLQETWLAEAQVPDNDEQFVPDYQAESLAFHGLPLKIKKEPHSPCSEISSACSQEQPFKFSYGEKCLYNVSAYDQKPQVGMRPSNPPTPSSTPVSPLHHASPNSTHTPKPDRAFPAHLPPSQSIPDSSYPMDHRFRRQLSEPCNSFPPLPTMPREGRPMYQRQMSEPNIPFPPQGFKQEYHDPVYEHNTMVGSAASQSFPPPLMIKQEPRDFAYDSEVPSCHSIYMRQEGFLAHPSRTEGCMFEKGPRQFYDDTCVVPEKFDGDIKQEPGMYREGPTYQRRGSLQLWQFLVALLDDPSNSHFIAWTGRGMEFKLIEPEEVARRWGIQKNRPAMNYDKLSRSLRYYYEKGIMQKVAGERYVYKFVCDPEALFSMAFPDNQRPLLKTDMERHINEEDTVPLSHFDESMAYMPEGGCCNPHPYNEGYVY
# Sequence of CRX (O43186 whole entry): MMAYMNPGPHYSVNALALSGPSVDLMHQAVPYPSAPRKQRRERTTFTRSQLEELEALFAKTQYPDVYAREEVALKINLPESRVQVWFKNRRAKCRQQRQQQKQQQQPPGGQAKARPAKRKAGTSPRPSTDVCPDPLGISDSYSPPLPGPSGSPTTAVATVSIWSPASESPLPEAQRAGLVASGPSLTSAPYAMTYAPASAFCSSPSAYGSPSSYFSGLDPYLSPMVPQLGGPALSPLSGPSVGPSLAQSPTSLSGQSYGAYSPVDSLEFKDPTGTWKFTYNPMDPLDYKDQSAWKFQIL
# Sequence of ELF4 (Q99607 whole entry): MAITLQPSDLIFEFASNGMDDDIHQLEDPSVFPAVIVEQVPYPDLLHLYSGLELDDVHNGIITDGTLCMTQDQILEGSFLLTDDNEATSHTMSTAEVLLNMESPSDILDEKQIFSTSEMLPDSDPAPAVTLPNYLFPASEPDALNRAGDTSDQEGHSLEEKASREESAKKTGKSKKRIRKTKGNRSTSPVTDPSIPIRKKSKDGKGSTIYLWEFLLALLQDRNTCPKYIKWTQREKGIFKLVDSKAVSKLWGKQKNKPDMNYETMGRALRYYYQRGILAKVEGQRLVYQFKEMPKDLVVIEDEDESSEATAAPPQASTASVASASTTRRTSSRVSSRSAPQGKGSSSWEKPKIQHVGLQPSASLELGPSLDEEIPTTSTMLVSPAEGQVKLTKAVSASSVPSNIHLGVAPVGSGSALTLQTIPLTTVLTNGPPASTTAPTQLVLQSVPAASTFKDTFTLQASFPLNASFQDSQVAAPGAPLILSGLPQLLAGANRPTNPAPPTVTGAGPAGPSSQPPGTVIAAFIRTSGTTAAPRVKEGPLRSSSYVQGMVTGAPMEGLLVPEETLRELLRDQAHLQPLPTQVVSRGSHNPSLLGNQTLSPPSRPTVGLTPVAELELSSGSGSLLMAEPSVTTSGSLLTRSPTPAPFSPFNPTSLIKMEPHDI
# Sequence of ETV5 (P41161 whole entry): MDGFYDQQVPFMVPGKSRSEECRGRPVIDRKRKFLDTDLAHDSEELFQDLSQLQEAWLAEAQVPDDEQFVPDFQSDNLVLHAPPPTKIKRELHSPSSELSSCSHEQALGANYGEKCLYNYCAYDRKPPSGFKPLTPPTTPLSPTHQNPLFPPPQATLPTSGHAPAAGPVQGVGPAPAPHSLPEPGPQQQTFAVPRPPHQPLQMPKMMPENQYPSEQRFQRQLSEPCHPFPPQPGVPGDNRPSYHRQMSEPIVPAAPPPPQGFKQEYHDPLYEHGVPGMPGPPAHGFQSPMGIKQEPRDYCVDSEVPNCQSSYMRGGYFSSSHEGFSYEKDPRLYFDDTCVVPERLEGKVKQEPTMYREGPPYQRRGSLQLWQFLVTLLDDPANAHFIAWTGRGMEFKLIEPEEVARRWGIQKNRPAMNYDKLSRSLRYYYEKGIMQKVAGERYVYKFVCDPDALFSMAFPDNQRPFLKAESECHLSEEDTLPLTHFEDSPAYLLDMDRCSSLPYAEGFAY
# Sequence of ELF1 (P32519 whole entry): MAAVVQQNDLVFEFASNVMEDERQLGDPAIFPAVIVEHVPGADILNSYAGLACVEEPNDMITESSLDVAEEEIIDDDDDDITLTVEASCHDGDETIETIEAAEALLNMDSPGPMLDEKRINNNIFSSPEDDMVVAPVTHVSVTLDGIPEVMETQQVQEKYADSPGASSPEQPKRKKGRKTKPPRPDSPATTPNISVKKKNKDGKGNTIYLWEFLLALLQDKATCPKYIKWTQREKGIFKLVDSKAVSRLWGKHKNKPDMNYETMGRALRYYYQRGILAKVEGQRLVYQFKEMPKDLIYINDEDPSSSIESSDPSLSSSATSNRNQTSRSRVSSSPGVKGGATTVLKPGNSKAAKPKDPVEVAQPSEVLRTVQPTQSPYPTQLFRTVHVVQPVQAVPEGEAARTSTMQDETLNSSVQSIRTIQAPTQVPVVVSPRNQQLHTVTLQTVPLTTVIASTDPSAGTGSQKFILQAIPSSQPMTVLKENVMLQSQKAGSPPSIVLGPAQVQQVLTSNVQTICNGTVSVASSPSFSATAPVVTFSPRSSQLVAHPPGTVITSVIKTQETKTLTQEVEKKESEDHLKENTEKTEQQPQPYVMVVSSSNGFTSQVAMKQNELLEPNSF
# Sequence of HSF1 (Q00613 whole entry): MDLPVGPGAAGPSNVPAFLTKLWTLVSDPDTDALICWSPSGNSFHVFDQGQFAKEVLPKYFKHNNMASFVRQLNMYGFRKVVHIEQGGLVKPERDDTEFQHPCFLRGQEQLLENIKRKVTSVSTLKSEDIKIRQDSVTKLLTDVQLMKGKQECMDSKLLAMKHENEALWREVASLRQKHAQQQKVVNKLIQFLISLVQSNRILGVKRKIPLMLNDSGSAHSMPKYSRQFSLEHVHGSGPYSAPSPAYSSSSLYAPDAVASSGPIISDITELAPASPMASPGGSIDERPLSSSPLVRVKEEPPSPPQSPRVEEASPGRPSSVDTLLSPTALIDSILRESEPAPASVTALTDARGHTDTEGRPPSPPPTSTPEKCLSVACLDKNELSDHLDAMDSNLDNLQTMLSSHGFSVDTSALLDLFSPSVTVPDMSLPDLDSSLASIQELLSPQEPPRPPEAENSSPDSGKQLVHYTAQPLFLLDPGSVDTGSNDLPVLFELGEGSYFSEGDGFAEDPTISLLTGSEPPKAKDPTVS
# Sequence of SPIB (Q01892 whole entry): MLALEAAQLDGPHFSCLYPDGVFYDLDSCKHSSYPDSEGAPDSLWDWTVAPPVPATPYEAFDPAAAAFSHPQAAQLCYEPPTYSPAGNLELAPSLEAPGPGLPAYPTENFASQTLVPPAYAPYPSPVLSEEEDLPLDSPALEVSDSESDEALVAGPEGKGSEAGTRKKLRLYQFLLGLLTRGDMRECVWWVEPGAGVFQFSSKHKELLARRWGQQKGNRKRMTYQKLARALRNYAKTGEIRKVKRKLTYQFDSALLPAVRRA
sequence,measurement,setting,value
GCAAAT,binding signal,[1],"1.05 fold enrichment (6-mer frequency, TF over GST control)"
same,binding signal,[2],"1.04 fold enrichment (6-mer frequency, TF over GST control)"
same,binding signal,[3],"1.04 fold enrichment (6-mer frequency, TF over GST control)"
same,binding signal,[4],"1.18 fold enrichment (6-mer frequency, TF over GST control)"
same,binding signal,[5],"1.11 fold enrichment (6-mer frequency, TF over GST control)"
same,binding signal,[6],"1.03 fold enrichment (6-mer frequency, TF over GST control)"
same,binding signal,[7],"1.02 fold enrichment (6-mer frequency, TF over GST control)"
same,binding signal,[8],"1.14 fold enrichment (6-mer frequency, TF over GST control)"
same,binding signal,[9],"1.01 fold enrichment (6-mer frequency, TF over GST control)"
same,binding signal,[10],"1.08 fold enrichment (6-mer frequency, TF over GST control)"
same,binding signal,[11],"1.1 fold enrichment (6-mer frequency, TF over GST control)"
same,binding signal,[12],"1.08 fold enrichment (6-mer frequency, TF over GST control)"
same,binding signal,[13],"1.17 fold enrichment (6-mer frequency, TF over GST control)"
same,binding signal,[14],"1.04 fold enrichment (6-mer frequency, TF over GST control)"
same,binding signal,[15],"1.02 fold enrichment (6-mer frequency, TF over GST control)"
same,binding signal,[16],"1.06 fold enrichment (6-mer frequency, TF over GST control)"
same,binding signal,[17],"1.17 fold enrichment (6-mer frequency, TF over GST control)"
same,binding signal,[18],"1.08 fold enrichment (6-mer frequency, TF over GST control)"
same,binding signal,[19],"1.11 fold enrichment (6-mer frequency, TF over GST control)"
